From PubChem
NALP1 inh = blocks the NALP1 inflammasome reconstituted in yeast; S. cerevisiae NALP1/ASC/caspase-1 growth, X-gal OD620, 72 h; inhibition, % at 10 µM; hit rate 0.61% among 280,000; AID 2071; in the data active means inhibition mostly above about 24%, no sharp cut-off; inactive means mostly below about 32%
tim23-1 inh = growth inhibitors of tim23-1 mutant yeast. S. cerevisiae tim23-1 growth, BacTiter-Glo luminescence, 24 h. inhibition, % at 20 µM. hit rate 1.3% among 330,000. AID 463212;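 active means growth inhibition of the mutant yeast at or above 50%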;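 further: temperature-sensitive mutant grown at 25 °C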
tim10-1 inh = growth inhibitors of tim10-1 mutant yeast | inhibition, % at 20 µM | hit rate 2.2% among 330,000 | S. cerevisiae tim10-1 ts strain growth, BacTiter-Glo, 24 h;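 active means inhibition of at least 40%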;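 further: mutant grown at 25 °C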
NALP3 yeast inh = blocks the NALP3 inflammasome reconstituted in yeast; hit rate 0.39% among 330,000; Yeast reconstituted NLRP3/ASC/caspase-1, beta-gal luminescence, 24 h; inhibition, % at 10 µM; AID 2825;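 active means inhibition of 50% or more; inactive means inhibition below 50%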
TIM10 inh = inhibits growth of TIM10 yeast strain; inhibition, % at 10 µM; S. cerevisiae TIM10 strain growth, BacTiter-Glo luminescence, 24 h; hit rate 1.4% among 330,000;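 active means inhibition of 40% or more at the single tested concentration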;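 further: wild-type TIM10 isogenic control strain grown at permissive 25 °C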
tim10-1 conf = tim10-1 yeast growth inhibition, confirmed; shares compounds with tim10-1 inh; S. cerevisiae tim10-1 ts strain growth, BacTiter-Glo, 24 h; inhibition, % at 20 µM; hit rate 56% among 7,400; AID 463213;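 active means inhibition of yeast growth at or above a set limit in either of two repeat tests at 20 µM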;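 further: tim10-1 mutant grown at permissive 25 °C to find synthetic lethal compounds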
tim10 confirm = TIM10 yeast growth inhibition, confirmed | shares compounds with TIM10 inh | AID 463215 | inhibition, % at 10 µM | hit rate 63% among 4,600 | S. cerevisiae tim10 strain growth, BacTiter-Glo luminescence, 24 h;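 active means inhibition of yeast growth at or above a set limit in either of two replicates at 10 µM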; further: this counterscreen used the strain with wild-type TIM10
tim23-1 conf = confirmation of tim23-1 mutant yeast growth inhibitors | inhibition, % at 20 µM | hit rate 83% among 4,400 | shares compounds with tim23-1 inh | S. cerevisiae tim23-1 growth, BacTiter-Glo luminescence, 24 h;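 active means inhibition above about 39% in either of two replicate wells at 20 µM, limit read from the data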;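 further: temperature-sensitive tim23-1 mutant grown at 25 °C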
Large screens that a line does not name were inactive (follow-up assays come after a bar, where shown). Compounds with a hit are over-represented: about 4% of the library has one in this group of screens.

CN(C)S(=O)(=O)c1ccc(Cl)c(C(=O)NNC(=O)c2ccc3c(c2)OCO3)c1	none (no result: NALP1 inh)
CN(Cc1ccccc1)C(=O)c1ccc([N+](=O)[O-])o1	NALP1 inh 48, tim23-1 inh 50, tim10-1 inh 68, TIM10 inh 75 | tim10-1 conf 69 | tim10 confirm 72 | tim23-1 conf 64
CCOC(=O)c1c(C)oc2c(F)c(F)c(F)c(F)c2c1=O	tim23-1 inh 74, tim10-1 inh 42 | tim10-1 conf inactive | tim23-1 conf 48
Cc1cccc(NC(=S)NNC(=O)COc2ccc(Cl)cc2Cl)c1	tim23-1 inh 52, tim10-1 inh 46, TIM10 inh 43 | tim10-1 conf 32 | tim10 confirm inactive | tim23-1 conf 42
CCC(=O)c1ccc(OCc2ccc(C(=O)c3ccccc3)cc2)cc1	none
O=C(C1CCN(c2ncnc3c2nc2n3CCCCC2)CC1)N1CCN(c2ccccc2F)CC1	none
N/C(=N\OC(=O)c1cccc(F)c1)c1ccccc1	tim23-1 inh 68, tim10-1 inh 55, TIM10 inh 61 | tim10-1 conf 56 | tim10 confirm 62 | tim23-1 conf 66
CCOc1cc(/C=C2/N=C(c3ccc4c(c3)OCO4)OC2=O)ccc1OC(C)=O	none (no result: NALP1 inh)
Cc1nc(SCC(=O)Nc2ccccc2Cl)oc1C	none
CCC1CSC(Nc2ccc(C(=O)/C=C/c3cccc(C)c3)cc2)=N1 (stereo not given)	tim10-1 inh 57, TIM10 inh 62 | tim10-1 conf 44 | tim10 confirm 62
Oc1ccc(Br)cc1-c1cc(-c2ccco2)[nH]n1	tim23-1 inh 68.3, tim10-1 inh 47.5, TIM10 inh 43.5 | tim10-1 conf 32.2 | tim10 confirm 33.6 | tim23-1 conf 51.5
CCCCOc1ccc(C(=O)CCN2CCCCC2)cc1	NALP1 inh 46, tim23-1 inh 50, tim10-1 inh 47 | tim10-1 conf inactive | tim23-1 conf 66
CCC(NC(=O)c1ccc([N+](=O)[O-])cc1[N+](=O)[O-])c1ccccc1 (stereo not given)	none (no result: NALP1 inh)
Oc1ccc(Oc2ccc3c(C(F)(F)F)cc(C(F)(F)F)nc3n2)cc1	tim23-1 inh 56, tim10-1 inh 40, TIM10 inh 43 | tim10-1 conf inactive | tim10 confirm inactive | tim23-1 conf 49
C/C(=N\NC(=S)Nc1cccc(C)c1)c1ccccc1	tim23-1 inh 51, tim10-1 inh 51, TIM10 inh 60 | tim10-1 conf 50 | tim10 confirm inactive | tim23-1 conf 52
CSCCC(NC(=O)COc1ccccc1)C(=O)N1CCCCCC1 (stereo not given)	none (no result: NALP1 inh)
NS(=O)(=O)c1ccc(CNS(=O)(=O)c2ccc3c(c2)OCCO3)cc1	none
CN(C)CCCNS(=O)(=O)c1ccc(N2CCC(c3ccc(Cl)cc3)=N2)cc1	tim10-1 inh 58.9, TIM10 inh 51.7 | tim10-1 conf 39.9 | tim10 confirm 50.3
COc1cccc(Nc2ccc([N+](=O)[O-])c3nonc23)c1	tim23-1 inh 70.2, tim10-1 inh 57.2 | tim10-1 conf inactive | tim23-1 conf 78.5
CN(C)S(=O)(=O)c1ccc(-c2csc(N/N=C/c3ccc(O)cc3)n2)cc1	none
Cc1cc(O)c(C(=O)/C=C/c2ccc(Cl)cc2)c(=O)o1	tim23-1 inh 53, tim10-1 inh 47 | tim10-1 conf 40 | tim23-1 conf 52
CS(=O)(=O)n1nc(OC(=O)c2cccs2)cc1N	none
Nn1c(SCc2ccccc2)nc2ccccc21	none
S=C(NCc1cccs1)Nc1cccc(Cl)c1Cl	tim23-1 inh 55.9, tim10-1 inh 50.3, TIM10 inh 40.5 | tim10-1 conf 32.3 | tim10 confirm inactive | tim23-1 conf 55.7
CC(=O)c1ccc(N(CC(=O)NC2CCCCC2)C(=O)CNC(=O)c2cccs2)cc1	none
CCNS(=O)(=O)c1ccc(CCC(=O)N2CCN(C(=O)OCC)CC2)cc1	none (no result: NALP1 inh)
CCCn1nnc(NC(=O)c2cccc(Cl)c2)n1	none
CC(=O)N1CCC(C(=O)Nc2ccc(S(=O)(=O)N3CCCCC3)cc2)CC1	none
CCC(=O)N1CCc2cc(S(=O)(=O)N3CCN(c4ccccn4)CC3)ccc21	tim10-1 inh 43, TIM10 inh 44 | tim10-1 conf 37 | tim10 confirm inactive
CCOc1ccccc1C(=O)Nc1cc2c(cc1N1CCCC1)n(CC)c(=O)n2CC	tim23-1 inh 57, tim10-1 inh 48 | tim10-1 conf inactive | tim23-1 conf 51
CCN(CC(=O)NCc1cccs1)C(=O)c1cc(S(=O)(=O)N2CCCCC2)ccc1Cl	none (no result: NALP1 inh)
CN1CCN(c2ccccc2NC(=O)c2ccc(-c3ccc(Cl)cc3Cl)o2)CC1	tim10-1 inh 56.0, TIM10 inh 46.0 | tim10-1 conf 54.8 | tim10 confirm 48.2
Brc1ccccc1OCCN1CCOCC1	none
CCCC1(CCC)NC(=O)N(CC(=O)N2CCc3ccccc32)C1=O	none (no result: NALP1 inh)
O=S(=O)(Nc1cccc2cccnc12)c1ccc(S(=O)(=O)N2CCCC2)cc1	tim10-1 inh 50 | tim10-1 conf 39
Cc1cccc(NC(=O)NC2CCCCCCC2)c1C	none
Cc1cc(Nc2nc3ccccc3nc2Cl)n(-c2ccccc2)n1	none | tim10-1 conf inactive
COc1ccc2c(c1)CCc1c-2nc2ccccc2c1N1CCOCC1	none (no result: NALP1 inh)
O=C(O)CCSc1ccc([N+](=O)[O-])cc1[N+](=O)[O-]	tim23-1 inh 51, tim10-1 inh 44 | tim10-1 conf 30 | tim23-1 conf 53
CN1c2ccccc2C(C)(C)C12C=Cc1cc(O)ccc1O2 (stereo not given)	tim23-1 inh 54.5, tim10-1 inh 51.9, TIM10 inh 43.2 | tim10-1 conf 41.2 | tim10 confirm 42.3 | tim23-1 conf 52.4
O=[N+]([O-])c1ccc(N=Nc2ncc[nH]2)cc1	tim23-1 inh 52, tim10-1 inh 45, TIM10 inh 44 | tim10-1 conf inactive | tim10 confirm 33 | tim23-1 conf inactive
O=Nc1c2nc3ccccc3n(O)c-2c2ccccc12	tim10-1 inh 84, TIM10 inh 75 | tim10-1 conf 83 | tim10 confirm 71
c1ccc(CCn2c3ccccc3c3nnc(SCc4ccc5nonc5c4)nc32)cc1	none
NC(=O)c1ccsc1NC(=O)c1ccc2c(c1)CCCC2	tim10-1 inh 46, TIM10 inh 56 | tim10-1 conf inactive | tim10 confirm 37
O=C(c1cc(-c2ccc(O)cc2)on1)N1CCN(c2ccc(F)cc2)CC1	tim23-1 inh 51.8, tim10-1 inh 48.9, TIM10 inh 41.1 | tim10-1 conf inactive | tim10 confirm 40.6 | tim23-1 conf 46.4
